# Measurements from PubChem BioAssay AID463173 (ICCB-Longwood Screening Facility, Harvard Medical School, 2010).
# About 4,300 (8.3%) of roughly 52,000 compounds were called active. The sample holds actives, similar compounds and a random draw of the others, so the mix is not that of the screen. A number with no mark means an inactive call. Rule as the data show it: active = survival mostly below about 52% (no sharp cut-off); inactive = mostly above about 56%.
# Tested on: DeltatarO mutant
# Assay: S. aureus survival, RN4220 and DeltatarO strains – OD600, teichoic acid synthesis inhibitors, primary screen (AID 463173)
# Details: S. aureus RN4220 wild type/DeltatarO growth, OD600, 18 h, stronger effect = lower value, screened at 18.75 µg/mL (by protocol)
row,SMILES,survival
1,COc1cc(C(=O)Nc2ccc(NC(=O)c3ccc(Br)cc3)cc2)cc(OC)c1OC,75%
2,COc1ccccc1CNC(=O)CCCn1c(=O)c2ccccc2n(Cc2ccc(C)cc2)c1=O,132%
3,CN1C(=O)SC(Nc2ccccc2)C1=O (stereo not given),65%
4,Cc1ccc(Cn2c(CCNC(=O)c3cccc(C)c3)nc3ccccc32)cc1,60%
5,CS(=O)(=O)N1CCC(N2CCN(Cc3ccccc3)C(=O)C2=O)CC1,91%
6,COc1ccc(NC(=O)c2cnn(-c3ccc(F)cc3F)c2C2CCN(C(=O)OC(C)(C)C)CC2)cc1Cl,72%
7,COc1ccc(N(C)C(=O)c2cn(C3CCCCC3)c(=O)c3c2c2ccccc2n3C)cc1,67%
8,COc1cccc(C(=O)NCC(c2ccc(N(C)C)cc2)N2CCc3ccccc32)c1OC (stereo not given),93%
9,CC1=C(c2ccc(C(C)C)cc2)S(=O)(=O)N=C1N1CCC(C(=O)NCc2ccccc2)CC1,-1% (active)
10,CCOC(=O)c1c(NC(=O)COc2ccccc2Br)sc2c1CCCCC2,40% (active)
11,CCc1cccc(NC(=O)C2CCCN2S(=O)(=O)c2ccc3c(c2)n(C)c(=O)c(=O)n3C)c1 (stereo not given),85%
12,Cc1cccc(Cc2c(C)nc3nc(SCc4ccccc4F)nn3c2C)c1,84%
13,Cc1ccccc1Cn1cc(S(=O)(=O)c2ccc(F)cc2)c(=O)c2cc3c(cc21)OCO3,68%
14,O=c1cc(CSc2n[nH]c(-c3ccccc3)n2)[nH]c2ccccc12,129%
15,CCN1CCN(CCCNC(=O)Cn2c(-c3cccs3)cc3ccccc32)CC1,78%
16,COC(=O)c1cccc(CN2C(=O)SC(Nc3ccc(C)cc3)C2=O)c1 (stereo not given),50%
17,CC1CCCN(S(=O)(=O)c2ccc(NC(=O)CSc3nc4ccccc4o3)cc2)C1 (stereo not given),58%
18,Cc1cc(C)c(NC(=O)Nc2csc3c2CCCC3)c(C)c1,78%
19,Cc1cc(C)cc(OCC(=O)NCC2(N3CCOCC3)CCCCC2)c1,91%
20,CCN(CC)c1ccc(NC(=O)c2cc(CN3CCCC3)on2)c(C)c1,102%
21,COc1ccc(NC(=O)N(C(C)C)C2CCN(C(C)=O)CC2)c(OC)c1,-2% (active)
22,Cc1ccc(Cn2nc(C)c(NC(=O)c3cc(-c4ccc(F)cc4)on3)c2C)cc1,61%
23,Cc1ccc2c(c1)C(=O)C(=O)N2Cc1ccc(OCCC(C)C)cc1,93%
24,O=C(NCc1ccc(F)cc1)C(=O)NCC(c1ccco1)S(=O)(=O)c1cccs1 (stereo not given),8% (active)
25,CCc1ccc2ncc3c(-c4ccc(C)cc4)nn(CC(=O)Nc4ccc(C)cc4)c3c2c1,55%
